For 51 compounds, Percent Effect results are on record in ChEMBL document CHEMBL3988442, “University of Dundee, Small-Polar-MMV Screening Library” (2021).

Assay [1] concerns the target T1, Aspartate--tRNA(Asp/Asn) ligase (Mycobacterium tuberculosis (strain ATCC 25618 / H37Rv)) (UniProt P9WFW3). Note: in the data most compounds retested in dose-response had high values.
T1 sequence (whole entry): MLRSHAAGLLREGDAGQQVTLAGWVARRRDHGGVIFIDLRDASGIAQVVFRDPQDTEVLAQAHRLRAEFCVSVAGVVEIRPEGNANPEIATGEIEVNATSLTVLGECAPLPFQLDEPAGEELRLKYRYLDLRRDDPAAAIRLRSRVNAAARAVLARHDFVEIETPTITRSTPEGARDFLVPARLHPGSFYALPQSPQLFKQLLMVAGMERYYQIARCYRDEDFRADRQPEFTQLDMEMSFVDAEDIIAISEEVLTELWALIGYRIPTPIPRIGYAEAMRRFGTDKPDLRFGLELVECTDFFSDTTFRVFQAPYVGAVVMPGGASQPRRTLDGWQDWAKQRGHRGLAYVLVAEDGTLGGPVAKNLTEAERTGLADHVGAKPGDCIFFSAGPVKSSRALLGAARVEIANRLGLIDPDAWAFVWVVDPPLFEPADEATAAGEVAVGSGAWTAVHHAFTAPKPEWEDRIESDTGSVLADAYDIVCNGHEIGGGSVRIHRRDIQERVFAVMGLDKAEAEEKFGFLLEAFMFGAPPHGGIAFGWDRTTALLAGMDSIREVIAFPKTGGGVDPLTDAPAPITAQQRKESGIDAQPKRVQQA
Briefly: Assay for Asp RNA synthetase-1 from Mycobacterium tuberculosis. The note with it: 30 µM. On the set-up: scale not given: direction of the effect not stated beside the values. In kind it is functional.

Assay [2] addresses Shiga toxin 2 (Escherichia coli O157:H7) (UniProt P09385+P09386). Briefly: E. coli 0.157:H7 Shiga Toxin SOP - stx2 screening assay. The format is functional. On the set-up: scale not given: direction of the effect not stated beside the values. The note with it: 30 µM.

Consider `CC(C)(C)OC(=O)CNC(=O)CCc1nnc(-c2ccsc2)o1`, for which the Percent Effect in assay [1] is 8.92%; in assay [2] it was -21.2%.

As for `Cc1nc(C)n(CC2CCCN(CCC(=O)N3CCCCC3)C2)n1` (configuration not stated), the Percent Effect is -1.61% in assay [1] and 13.6% in assay [2].

`NC(=O)c1cc(C2CCCN(CCc3ccccn3)C2)n[nH]1` (configuration not stated): the Percent Effect was -0.833% in assay [1] and -5.89% in assay [2].

`O=C1CCCN1Cc1ncn2c1CN(C(=O)c1cccc(F)c1)CCC2`: the Percent Effect in assay [1] is -3.2%; in assay [2], 3.75%.

Take `O=C(COc1coc(CN2CCCCC2)cc1=O)NCc1ccccc1`: the Percent Effect in assay [1] is 10.2%; in assay [2], -39.3%.

As for `Cc1nc(C)n(C2CCCN(C(=O)c3csnn3)C2)n1` (configuration not stated), the Percent Effect was determined as 9.97% in assay [1] and 18.7% in assay [2].

Turning to `N#Cc1ccc(F)c(CN2CCCC2Cn2cccn2)c1` (configuration not stated), the Percent Effect in assay [1] is 0.262%; in assay [2] it was 1.36%.

On to `CCOCCn1c(=O)[nH]c2cc(C(=O)N(C)Cc3nc(C)cs3)ccc21`, for which the Percent Effect is 1.06% in assay [1] and -4.35% in assay [2].

As for `CC(C)c1nnc2n1CCN(CC(=O)N1CCc3ccccc3C1)C2`, the Percent Effect in assay [1] was -3.72%; in assay [2], -17%.

On to `Cc1nc(NC(=O)CNC(=O)c2c(F)cccc2Cl)n[nH]1`, for which the Percent Effect came out at 6.53% in assay [1] and 3.62% in assay [2].

For `CC(C)NC(=O)CC1COC2(CCN(Cc3cccs3)CC2)C1` (configuration not stated), the Percent Effect in assay [1] was -0.0228%; in assay [2], -27.2%.

With `Cc1cccc(S(=O)(=O)NCC(C)N2CCN(C)CC2)c1Cl` (configuration not stated), the Percent Effect is 1.52% in assay [1] and -12.1% in assay [2].

Take `Cc1ccc(N2CCCN(C(=O)c3cc(Cl)c[nH]3)CC2)nn1`: the Percent Effect is -1.03% in assay [1] and -26.5% in assay [2].

For `Cc1cc(C(=O)N2CCc3ncc(CN4CCOCC4)n3CC2)no1`, the Percent Effect was -4.02% in assay [1] and -7.88% in assay [2].

Take `Cc1nccn1-c1cc(CNC(=O)C(C)(C)C)ccn1`: the Percent Effect in assay [1] was 10.6%; in assay [2] it was -3.04%.

For `Cc1ccccc1-c1cc(NC(=O)CC(C)C)n(CCO)n1`, the Percent Effect was -0.569% in assay [1] and -1.82% in assay [2].

Take `c1ccc(CCN2CCOC(Cn3cccn3)C2)nc1` (configuration not stated): the Percent Effect in assay [1] is -0.259%; in assay [2], 0.927%.

For the compound `COCC1CN(C(=O)C2=CCCCC2)Cc2cnn(CC3CC3)c21` (configuration not stated), the Percent Effect was 0.918% in assay [1] and -7.05% in assay [2].

Regarding `CCn1cnnc1C1CCN(C(=O)c2cnc(C3CC3)s2)CC1`, the Percent Effect in assay [1] was -8.99%; in assay [2], -7.13%.

On to `Cc1noc(CN(Cc2ccc3c(c2)OCO3)C2CCCC2)n1`, for which the Percent Effect in assay [1] worked out at 1.87%; in assay [2], 30.6%.

With `CCN(CC1CCCO1)C(=O)Nc1cc(OC)c(OC)cc1C` (configuration not stated), the Percent Effect in assay [1] is -2.8%; in assay [2], -9.12%.

In the case of `Cc1nn(C)c(N(C)C)c1CNCCCN(C)S(C)(=O)=O`, the Percent Effect in assay [1] was -6.1%; in assay [2], -43.8%.

For the compound `CCC(=O)N1CCN(C(=O)CCn2cccn2)CC1`, the Percent Effect in assay [1] is -2.56%; in assay [2], -8.34%.

For `CC1COCCN1Cc1nc(-c2cccs2)no1` (configuration not stated), the Percent Effect in assay [1] was 14.7%; in assay [2], 20.8%.

For `CN(Cc1nc(N)c2ccccc2n1)C1CCCN(c2cccnn2)C1` (configuration not stated), the Percent Effect in assay [1] is -4.22%; in assay [2], -28.7%.

Consider `CCc1[nH]ncc1C(=O)N1CCCC(n2cccn2)C1` (configuration not stated), for which the Percent Effect in assay [1] is -2.98%; in assay [2] it was 3.89%.

Consider `Cc1nc(C)n(CC2CCCN(c3ncnc4ccsc34)C2)n1` (configuration not stated), for which the values for the Percent Effect in assay [1] and in assay [2] were 0.756% and 28.8%, respectively.

`Cc1cc(CN2CCN(C(=O)c3sccc3C3CC3)CC2)on1`: the Percent Effect in assay [1] was determined as 0.922%; in assay [2] it was 27%.

Turning to `Cc1nc(-c2ccsc2)ccc1C(=O)O`, the values for the Percent Effect in assay [1] and in assay [2] were -0.501% and -2.78%, respectively.

As for `CCc1ncc2c(n1)CN(Cc1nc(-c3ccccn3)no1)CC2`, the Percent Effect in assay [1] was 0.141%; in assay [2], -30.2%.

As for `CC(=O)Nc1nc(C(=O)NCc2ccc(N3CCCCCC3)nc2)cs1`, the Percent Effect is 6.56% in assay [1] and -131% in assay [2].

With `Cc1nc2cc(=O)[nH]n2c(C)c1CC(=O)Nc1ccc2ccccc2n1`, the Percent Effect in assay [1] amounted to 1.28%; in assay [2], 36.5%.

As for `Cc1csc(C2CCCCN2C(=O)CN(C)Cc2ccccc2)n1` (configuration not stated), the Percent Effect in assay [1] is -3.92%; in assay [2], 8.13%.

Consider `O=C(Nc1cccnc1)[C@H]1C[C@@H]2CCN(c3nncs3)C[C@H]2O1`, for which the Percent Effect was -3.84% in assay [1] and -14% in assay [2].

Regarding `Cn1nnc2c1CCN(Cc1nccs1)C2COCc1ccccc1` (configuration not stated), the Percent Effect is 2.63% in assay [1] and -58% in assay [2].

`OC1(Cn2ccc3ncccc32)CCN(Cc2ccccn2)CC1`: the Percent Effect in assay [1] was 11.7%; in assay [2] it was -31.8%.

`Cc1noc([C@@H]2C[C@H]3OCC[C@H]3N(S(=O)(=O)c3cccnc3)C2)n1`: the Percent Effect in assay [1] is -1.34%; in assay [2], -21.9%.

Take `CC(C)COCC(NC(=O)c1cc[nH]n1)c1ccco1` (configuration not stated): the Percent Effect was 7.45% in assay [1] and 9.69% in assay [2].

Regarding `COCCCN1CCC(NC(=O)C(C)C)CC1`, the Percent Effect in assay [1] was -2.37%; in assay [2], -36.2%.

With `CCn1cnnc1CNC(=O)N1CCC(C(=O)NC)CC1`, the Percent Effect in assay [1] is -8.1%; in assay [2], -16.1%.

For `CCn1cnnc1CNC(=O)N1CCN(c2nc(C)c(C)s2)CC1`, the Percent Effect in assay [1] is -5.01%; in assay [2] it was -22.1%.

Consider `COc1ccc(C(O)CNc2c(C#N)c(=O)n(C)c(=O)n2C)cc1` (configuration not stated), for which the Percent Effect is -3.91% in assay [1] and -4.88% in assay [2].

Turning to `CN(Cc1cc(-c2ccccc2)no1)C1CCCN(c2cccnn2)C1` (configuration not stated), the values for the Percent Effect in assay [1] and in assay [2] were -2.03% and -0.584%, respectively.

For the compound `COc1ccnc(N2CCN(C(=O)Cc3ccc(C#N)cc3)CC2)n1`, the results for the Percent Effect in assay [1] and in assay [2] were 4.99% and 8.53%, respectively.

Take `O=c1c(-c2ccnc(NC3CCOCC3)n2)cnc2sc(Cl)cn12`: the Percent Effect in assay [1] is -3.81%; in assay [2] it was -50%.

With `CNc1cc(N2CCCC2CNCc2cnc(C)cn2)ncn1` (configuration not stated), the Percent Effect in assay [1] was -0.989%; in assay [2], -46%.

For `CCc1noc(C(C)N2CCC(NC(=O)c3ccc(C)s3)CC2)n1` (configuration not stated), the Percent Effect was 5.23% in assay [1] and -30.1% in assay [2].

For `Cc1ccc(C(=O)N2CCC(Oc3ccc(F)cc3F)CC2)c(=O)[nH]1`, the Percent Effect in assay [1] was -4.97%; in assay [2], 30.4%.

On to `O=C([C@@H]1COC[C@H]2CN(C3CCOCC3)C[C@H]21)N1CCCCO1`, for which the Percent Effect in assay [1] was 6.99%; in assay [2], -23.5%.

As to `Cn1cccc1-c1cc(C(=O)N2CC(c3cccnc3)C2)[nH]n1`, the Percent Effect in assay [1] is -0.915%; in assay [2] it was -50.6%.

Take `COC(=O)c1sccc1NC(=O)C1CCCN1C(=O)c1ccco1` (configuration not stated): the Percent Effect in assay [1] is -0.808%; in assay [2], -12.3%.
